Source: PubChem
WRN helicase inh: inhibitors of human WRN helicase; WRN helicase unwinding, fluorescent forked duplex, kinetic; Q14191; Potency, µM (series often up to 114 µM), most hits filed as inhibitors; hit rate 0.46% among 360,000; AID 651768; further: nearly all actives have a fitted effect of over 55% in size
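Enzyme (20 nM final) and test compound sit together 15 min at room temperature before substrate addition. Substrate is a single-forked duplex oligonucleotide (100 nM) labelled with fluorophore and quencher, with 2 mM ATP; helicase unwinding raises red fluorescence, read kinetically.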
POLH inh: DNA polymerase eta (human) inhibition; Q9Y253; recombinant Pol eta, fluorescent DNA replication assay; Potency, µM (titrated, usually from 114 µM), actives largely listed as inhibitors; hit rate 1.2% among 390,000; AID 588591
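Pol eta (10 nM) was preincubated with compounds for 15 min at room temperature, after which fluorescent replication substrate (50 nM final) was added to start the reaction. Fluorescence was read kinetically at 0 and 10 min.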
FEN1 inhibitor: human FEN1 inhibition; Recombinant FEN1 flap cleavage, fluorescence, 15 min; Potency, µM (doses to about 114 µM), hits mostly inhibitors; P39748; hit rate 0.35% among 390,000; further: nearly all actives have a fitted effect of over 65% in size
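Steps: FEN1 (10 nM) dispensed; compound added by pin tool; 15 min at room temperature; substrate added to 50 nM final; reads at 0 min and 15 min; data normalized and fitted (four-parameter Hill).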
POLI inh: inhibitors of human DNA polymerase iota; Q9UNA4; Pol iota fluorescent replication assay, 10 min; Potency, µM (titrated, usually from 115 µM), usual class: inhibitors; hit rate 1% among 390,000; AID 588590
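Pol iota at 10 nM preincubated 15 min with compounds at room temperature; reaction started with fluorescent substrate, 50 nM final. Fluorescence read kinetically at 0 and 10 min; buffer-only wells as negative control.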
Pol kappa inh: blocks human DNA polymerase kappa activity; Potency, µM (doses to about 107 µM), most hits filed as inhibitors; hit rate 0.53% among 400,000; purified Pol kappa, fluorescent DNA synthesis assay, 10 min
Target sequence (Q9UBT6 whole entry, looked up): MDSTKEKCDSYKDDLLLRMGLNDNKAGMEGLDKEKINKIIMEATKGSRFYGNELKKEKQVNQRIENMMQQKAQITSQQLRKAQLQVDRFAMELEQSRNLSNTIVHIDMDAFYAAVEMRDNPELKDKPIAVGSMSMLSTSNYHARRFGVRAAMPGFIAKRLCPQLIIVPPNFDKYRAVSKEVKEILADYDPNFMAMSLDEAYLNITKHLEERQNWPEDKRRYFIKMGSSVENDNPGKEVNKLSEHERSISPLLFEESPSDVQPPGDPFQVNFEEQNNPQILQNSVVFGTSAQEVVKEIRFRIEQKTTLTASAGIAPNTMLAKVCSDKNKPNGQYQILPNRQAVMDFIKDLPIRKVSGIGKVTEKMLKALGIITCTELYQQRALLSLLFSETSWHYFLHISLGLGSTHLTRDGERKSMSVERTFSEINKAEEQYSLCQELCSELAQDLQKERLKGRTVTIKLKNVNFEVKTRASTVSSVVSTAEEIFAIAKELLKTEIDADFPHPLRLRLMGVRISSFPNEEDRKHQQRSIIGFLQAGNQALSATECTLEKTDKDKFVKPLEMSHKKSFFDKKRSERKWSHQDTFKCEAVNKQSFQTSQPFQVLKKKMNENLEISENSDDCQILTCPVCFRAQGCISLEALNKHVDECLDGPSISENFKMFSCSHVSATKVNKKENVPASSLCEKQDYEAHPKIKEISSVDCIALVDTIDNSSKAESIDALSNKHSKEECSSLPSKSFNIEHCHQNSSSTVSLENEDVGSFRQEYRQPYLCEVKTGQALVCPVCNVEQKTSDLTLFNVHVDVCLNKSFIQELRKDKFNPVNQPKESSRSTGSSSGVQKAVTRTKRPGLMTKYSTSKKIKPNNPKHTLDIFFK
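Enzyme at 10 nM met test compounds for 15 min at room temperature. Substrate addition (50 nM final) began the reaction, which was monitored by fluorescence at 0 and 10 min.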
Pol beta inh: blocks human DNA polymerase beta activity | Potency, µM (doses to about 114 µM), usual class: inhibitors | Pol beta primer extension/strand displacement, fluorescence kinetic | AID 485314 | hit rate 1.3% among 340,000 | P06746
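Pol beta (10 nM) was preincubated with compound for 15 min at room temperature. The reaction was then started with 50 nM substrate and read immediately and after a further 10 min at room temperature.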
A number is an active result; n = inactive; u = inconclusive; x = no result shown; ! = not confirmed by another sample; [ ] = dose if it differs, or a comment. Sampled rows, rich in hits. Any-hit rate of the full collection: about 2.4%. The call rests on the fitted dose curve; in most records, active means well fitted curve in the direction sought with a large enough effect; inconclusive means small, poorly fitted or top-dose-only effect, or another doubt; inactive means no such curve, though single readings can be large; an effect the other way counts as inactive or inconclusive.

SMILES	WRN helicase inh	POLH inh	FEN1 inhibitor	POLI inh	Pol kappa inh	Pol beta inh
CCCCCOC(=O)c1ccccc1C(=O)O	n	n	n	n	n	n
CN1CCc2c(sc(NC(=O)c3ccco3)c2C(N)=O)C1	n	n	n	n	n	n
O=C1C(c2ccccc2)CN1Cc1ccccc1 (configuration not stated)	n	x	x	x	x	x
CCOCc1nnc(NC(=O)c2ccco2)s1	n	n	n	n	n	n
CCOC(=O)C1CCN(c2ncnc3c2cnn3C)CC1	n	n	n	n	n	79µM
COc1cccc(CNC(=O)c2nnn(CC(=O)Nc3ccc4c(c3)OCO4)c2N)c1	n	n	n	n	n	u
NC(C(=O)O)C(O)c1ccc(O)c(O)c1 (configuration not stated)	x	x	x	x	0.238µM	x
COc1cc(/C=C2\SC(=S)N(C(C(=O)O)c3ccccc3)C2=O)ccc1O (configuration not stated)	50µM	u	n	28µM	n	u
Oc1ccc2c(c1)OC(c1ccc(O)c(O)c1)C(O)C2 (configuration not stated)	x	x	x	x	10µM	x
CC(C)C[C@H](NC(=O)[C@@H]1CCCN1C(=O)[C@H](CO)NC(=O)[C@H](Cc1ccccc1)NC(=O)CNC(=O)[C@@H]1CCCN1C(=O)[C@@H]1CCCN1C(=O)[C@@H](N)CCCN=C(N)N)C(=O)O	x	x	x	x	n	x
CCOc1ccc(Cl)cc1C(c1c(C)[nH][nH]c1=O)c1c(C)[nH][nH]c1=O	n	n	n	u	n	n
O=C(O)c1ccc(COc2ccccc2/C=C2\NC(=O)N(Cc3ccccc3)C2=O)cc1	n	n	u	n	n	n
O=C(c1cc2ccccc2[nH]1)c1cc2cc(O)ccc2[nH]1	x	x	n	n	n	x
Cc1cc(=O)c2c(O)c3c(O)cc(O)c4c5c(O)cc(O)c6c(O)c7c(=O)cc(C)c8c1c2c(c34)c(c65)c78	x	x	x	x	10µM	x
O=[N+]([O-])c1ccc(O/N=[N+](\[O-])N2CCN(c3ccccc3)CC2)c([N+](=O)[O-])c1	x	x	n	u	n	x
COc1cc2c(NC3CCN(C)CC3)nc(N3CCCN(C)CC3)nc2cc1OCC1CCNCC1	x	x	10µM	u	n	x
OCCN1CCN(c2cc(-c3ccccc3)c3ccccc3n2)CC1	79µM	n	n	n	n	n
O=C(CCl)c1ccc2[nH]c(=O)oc2c1	n[11.6 µM]	44.7µM	n	u	n	n
COc1ccc(-c2ccc(SCC(=O)Nc3cccc(C(C)=O)c3)nn2)cc1OC	n	u	n	28µM	u	16µM
Cc1ccc(N)c(Cl)c1	x	x	x	x	n	x
CCCN1C(=O)/C(=C\C=C2/Sc3ccccc3N2CC)SC1=S	x	x	x	x	x	n
Cc1cc(=O)[nH]c(SCC(=O)N2CCc3ccccc3C2)n1	n	n	n	n	n	n
O=C(N/N=C\c1ccco1)c1cncc(Br)c1	x	x	x	x	x	n
Cn1c(=O)c2sccc2n2c(CCC(=O)Nc3ccc(F)cc3)nnc12	x	n	n	n	n	n
CCOC(=O)C1=C(O)/C(=C\c2ccc(CNS(=O)(=O)c3ccc(Br)cc3)o2)N=C1C	45µM	22µM	u	16µM	50µM	n
SMILES	WRN helicase inh	POLH inh	FEN1 inhibitor	POLI inh	Pol kappa inh	Pol beta inh
Cc1noc(NS(=O)(=O)c2ccc(NC(=O)Nc3ccc(Cl)c(Cl)c3)cc2)c1C	n[11.6 µM]	50µM	n	u	n	u
COc1cc2sc3cc(NCc4ccc5c(c4)OCO5)ccc3c(=O)c2cc1OC	n	n	u	n	n	x
Cc1nnc(NC(=O)CSCc2cc(=O)c3ccc(C)c(C)c3[nH]2)s1	x	n	n	n	n	n
COc1ccc2c(c1OC)C(=O)N1c3ccccc3C(=O)N(Cc3ccco3)C21 (configuration not stated)	x	x	n	n	n	x
O=[N+]([O-])c1cc(CN2CCN(c3cccc(C(F)(F)F)c3)CC2)c2cccnc2c1O	n	n	u	n	n	17.8µM
O=[n+]1c2c(n([O-])c3cc(F)ccc31)CCCC2	n	n	n	n	n	n
COc1ccc(S(=O)(=O)Cc2ccc(C(=O)N3CCN(Cc4ccccc4)CC3)o2)cc1	n	n	n	n	n	n
NCCCC[C@H]1NC(=O)[C@H](CCC(=O)O)NC(=O)c2cc([N+](=O)[O-])cc(I)c2OCC[C@@H](C(N)=O)NC1=O	10µM	n	22.4µM	8.91µM	3.55µM	n
COc1ccc(C(=O)CSc2ccc(-c3ccccc3)nn2)cc1	n	n	n	n	n	n
Nc1ccc2c(c1)C(=O)N(c1ccc3ccccc3c1)C2=O	x	x	n	n	n	x
COc1ccc(C(C)=O)cc1COC(=O)c1ccc(N)c([N+](=O)[O-])c1	n	n	n	32µM	n	n
O=C(Nc1nnc(S(=O)(=O)N2CCCCC2)s1)c1cccc(Br)c1	n	45µM	n	u	n	n
Cc1cc(C)c2c(N)c(C(=O)Nc3ncc(C)s3)sc2n1	n	n	u	n	n	44.7µM
COc1cccc(/C=N/Nc2nc(Nc3ccc([N+](=O)[O-])cc3)nc(N3CCCC3)n2)c1O	50µM	22µM	n	u	14µM	u
Cc1ccc(NC(=O)Cn2c(=O)oc3ccccc32)cc1Cl	n	n	n	n	n	40µM
O=C(O)c1cc(-c2ccc(/C=N/N3C(=O)C4C5C=CC(C6CC56)C4C3=O)o2)ccc1Cl (configuration not stated)	n[11.6 µM]	u	n	n	n	39.8µM
CS(=O)(=O)N(CC(=O)Nc1ccccc1)Cc1ccc(Cl)cc1	n	n	n	n	n	n
CC(=O)N1CCOc2cc(S(=O)(=O)Nc3c(C)cccc3C(C)C)c(Cl)cc21	x	n	n	79.4µM	n	n
COC(=O)c1[nH]c2c(c1C)C(=O)CC(c1cccc(OC)c1)C2 (configuration not stated)	n	n	n	u	n	45µM
COC(=O)c1c(C)nc(C)c(C(=O)OC)c1-c1ccccc1[N+](=O)[O-]	x	x	x	x	n	x
CC(=O)Nc1ccc2c(c1)Cc1cc(N3C(=O)C=CC3=O)ccc1-2	35.5µM	n	u	u	n	x
CC(=O)N1CCN(c2ccc(NCc3ccc(C)s3)cc2)CC1	n	n	u	50µM	n	n
COc1ccc(/C=C2\SC(=O)N(CC(=O)Nc3cccnc3)C2=O)cc1OC	n	n	n	n	n	n
